In all, about 13,000 compounds went through this assay and about 3,200 (25%) showed an effect of 50% or more. The list shows a part of the results.

The subject of the experiment is P. falciparum stage V gametocytes. Further details: BacTiter-Glo ATP luminescence viability of purified stage V gametocytes in 384-well plates, per cent inhibition versus DMSO. The note with it: 48 h, 5 µM; inhibitor.
In general, % Inhibition refers to the change of the read-out against control, counted positive when it falls. For the compound `O=C(/C=C/c1ccc(Cl)c(Cl)c1)N(Cc1ccccc1)C1CCC(CN2CCC(c3c[nH]c4ccccc34)CC2)CC1` (centres unmarked) [TCMDC-140359], the “% Inhibition” value was found to be 26.1%.
On to `O=C(Nc1cccc(Cl)c1N1CCOCC1)C(Cl)(Cl)Cl` [TCMDC-124993], for which the “% Inhibition” value is 8.6%.
In the case of `CCN(CCCN1CCCCC1)c1cc(C)nc(Nc2ccc(C)cc2C(F)(F)F)n1` [TCMDC-132444], the “% Inhibition” value is on record as -24.78%.
For the compound `Cc1ccc(C2CCN(CCCCNC(=O)c3ccc(NC(=O)c4ccc(Cl)cc4)cc3)CC2)c(OCC2CC2)c1` [TCMDC-138541], the “% Inhibition” value was found to be 76.06%.
In the case of `FC(F)(F)c1ccc2c(C=Cc3ccncc3)c[nH]c2c1` [TCMDC-137257], the “% Inhibition” value is 12.06%.
Take `CCc1sc(N2CCC(C)CC2)nc1C(=O)Nc1ccc(F)cc1C(F)(F)F` [TCMDC-134663]: the “% Inhibition” value is given as -1.278%.
Take `Cc1ccc(Nc2nc(N/N=C/c3cccc(O)c3)nc(Nc3ccc([N+](=O)[O-])cc3)n2)cc1C` [TCMDC-124125]: the “% Inhibition” value turned out to be -28.14%.
With `Cc1ccoc1C(=O)Nc1cccc(-c2cccc(-c3nc4ccccc4[nH]3)c2)c1` [TCMDC-136834] the figure was -43.19%; with `NCCCCc1c(-c2ccc(Cl)c(Cl)c2)[nH]c2ccc(Cl)cc12` [TCMDC-125841], 97.12%.
Consider `COc1cccc(C(=O)NCc2n[nH]c(=S)n2-c2ccc(Cl)c(Cl)c2)c1` [TCMDC-123816], for which the “% Inhibition” value is 81.2%.
In the case of `Cc1ccc(-c2[nH]n3c(=O)c4c(nc3c2C)CCCC4)cc1` [TCMDC-124479], the “% Inhibition” value was found to be 75.27%.
Consider `Cc1ccccc1OCCCN1CCN(CC(c2ccc(F)cc2)N2CCN(C(C)C)CC2)CC1` (stereo not drawn) [TCMDC-135492], for which the “% Inhibition” value is -21.14%.
Consider `CCC(CC)N1C(=O)C(c2ccccc2)(c2ccccc2)N=C1N` [TCMDC-136516], for which the “% Inhibition” value was -14.59%.
Consider `NC(=O)Nc1ccc2c(Nc3ccc(OCc4ccccc4)cc3)ncnc2c1` [TCMDC-131937], for which the “% Inhibition” value is 13.28%.
For the compound `COc1ccc(OC)c(-c2cccc(-c3cccc(NC(=O)c4ccc([N+](=O)[O-])o4)c3)n2)c1` [TCMDC-124799], the “% Inhibition” value came out at 113.4%.
`O=C(/C=C/c1cccc(Cl)c1)NCCCCCN1CCC(c2c[nH]c3ccccc23)CC1` [TCMDC-139211]: the “% Inhibition” value is given as 97.27%.
Consider `COCc1cccc(-c2cc(-c3ccc(S(C)(=O)=O)cc3)cnc2N)c1` [TCMDC-133342], for which the “% Inhibition” value is listed as 35.59%.
As to `COc1cc(NC(=O)Nc2cccc3ccccc23)c(OC)cc1Cl` [TCMDC-123751], the “% Inhibition” value is recorded as 9.254%.
As for `O=C(NC1CCN(Cc2ccccc2)CC1)c1cc(-c2ccncc2)c(-c2ccc(Cl)c(O)c2)o1` [TCMDC-135453], the “% Inhibition” value is on record as 2.681%.
With `O=c1[nH]c(Cc2ccccc2)nc2ccc(Cl)cc12` [TCMDC-123986] the figure was 41.17%; with `CN(C)CCNC(=O)[C@H](CC1CCCCC1)NC(=O)c1ccc(O)c(-c2ccc(Cl)c(Cl)c2)c1` [TCMDC-140865], 44.5%; with `CN1CCN(CCCSc2ccc3c(c2)ncn3-c2cc(OCc3ccccc3C(F)(F)F)c(C(N)=O)s2)CC1` [TCMDC-135408], 12.22%.
For `CCC(=O)Nc1ccc(C(O)CN2CCC3(C=Cc4ccccc4O3)CC2)cc1` (stereo not drawn) [TCMDC-124852], the “% Inhibition” value is given as 40%.
For the compound `NC(=O)c1sc(-n2cnc3ccc(C(=O)NCCN4CCOCC4)cc32)cc1OCc1ccccc1C(F)(F)F` [TCMDC-135181], the “% Inhibition” value stood at -45.79%.
Regarding `COc1ccc(-c2cccc(NC(=O)c3ccc(F)cc3)c2)cc1CNC(C)C` [TCMDC-132608], the “% Inhibition” value is 77.83%.
With `O=C(Nc1nc(-c2cc(F)ccc2F)cs1)c1cncc(Br)c1` [TCMDC-123613] the figure was -58.06%; with `N#Cc1ccc(-c2nc(CO)c(C(=O)NCCCCN3CCC(c4ccc5c(c4OCC(N)=O)CCCC5)CC3)s2)cc1` [TCMDC-138872], -1.012%.
Under `O=C1NC(c2ccc(N3CCCCCC3)cc2)Nc2ccccc21` (stereo not drawn) [TCMDC-125058] stands 38.08%; under `CCCCCC(C)N=C(Nc1ccc(C#N)cc1O)Nc1ccccc1Br` (stereo not drawn) [TCMDC-140129], -25.57%.
For `O=C(/C=C/c1ccc(Cl)c(Cl)c1)N1CCC(CCN2CCc3[nH]c4ccccc4c3C2)CC1` [TCMDC-134173], the “% Inhibition” value was -40.99%.
Consider `Cc1cc(N2CCNCC2)c2cc(NC(=O)Nc3ccc(Cl)c(Cl)c3)ccc2n1` [TCMDC-139533], for which the “% Inhibition” value was determined as 55.92%.
Under `COc1ccc2nccc([C@@H](O)CN3CCC(NC(=O)c4cc5cccnc5[nH]4)CC3)c2c1` [TCMDC-140768] stands 6.193%; under `COc1cccc(-c2cnc(N)c(-c3nc4ccc(F)cc4[nH]3)c2)c1` [TCMDC-138791], -6.276%; under `CCCCCCCCc1c(C)[nH]c(C)c(Cl)c1=O` [TCMDC-137538], 68.39%.
On to `CCc1ccc2nc(-c3ccc(F)cc3)nc(SCC(=O)Nc3sc(C)c(C)c3C#N)c2c1` [TCMDC-125430], for which the “% Inhibition” value is 16.25%.
Turning to `CC(=O)NC1=NC(C)(C)N(OCCCOc2ccc(Cl)c(Cl)c2)C(NC(C)=O)=N1` [TCMDC-131742], the “% Inhibition” value turned out to be 2.376%.
For the compound `CC(C)C[C@H](NC(=O)c1ccc(F)cc1)C(=O)N[C@H](/C=N/NC(=O)c1ccccc1)CCc1ccccc1` [TCMDC-135680], the “% Inhibition” value is given as -1.54%.
For the compound `O=C(COc1ccc(Cl)cc1)N1CCC(CN2CCC(c3c[nH]c4ccccc34)CC2)CC1` [TCMDC-139943], the “% Inhibition” value came out at -35.41%.
With `CCN(CC(C)O)C(=O)c1ccc(-c2ccc(-c3nc4cccc(C)c4[nH]3)cc2)cc1` (centres unmarked) [TCMDC-132503] the figure was -12.34%.
Regarding `O=C(NCCCCN1CCC(c2cccc3ccccc23)CC1)c1ccc(-c2ccc(C(F)(F)F)cn2)cc1` [TCMDC-138570], the “% Inhibition” value turned out to be -25.01%.
`COc1ccc2nc(C)cc(NN=Cc3ccc(F)cc3)c2c1` [TCMDC-123973]: the “% Inhibition” value amounted to 111.2%.
With `Cc1nc(N)nc(N)c1CCCOc1ccc(Br)cc1` [TCMDC-138068] the figure was -19.95%.
Take `CCCC(C)NC(=O)[C@H]1CNCCN1C(=O)CCCc1ccccc1` (some centres unmarked) [TCMDC-141270]: the “% Inhibition” value is on record as 1.864%.
In the case of `O=C(O)C(F)(F)F.O=C(O)Cc1ccc(-c2c[nH]c3ncc(-c4cccc5ncccc45)cc23)cc1` [TCMDC-136372], the “% Inhibition” value was determined as 46.28%.
With `Nc1ncnc2occ(-c3ccc(NC(=O)Nc4cc(C(F)(F)F)ccc4F)cc3)c12` [TCMDC-141371], the “% Inhibition” value is listed as 14.45%.
As for `Cn1c(C2CC3CCC(C2)N3CC2CCC(NC(=O)/C=C/c3ccc(Cl)c(Cl)c3)CC2)nc2ccccc21` (centres unmarked) [TCMDC-140342], the “% Inhibition” value came to -2.342%.
Consider `COc1ccc2c(Nc3ccc(N4CCN(C)CC4)cc3)cc(C)nc2c1` [TCMDC-123914], for which the “% Inhibition” value is listed as 63.09%.
With `CN(C)CCOc1cccc(-c2cnc(N)c(-c3nc4ccc(S(C)(=O)=O)cc4[nH]3)c2)c1` [TCMDC-133722] the figure was 17.79%.
In the case of `O=C(Nc1ccc(OC(F)(F)F)cc1)NC1CCN(c2ccnc3ccccc23)CC1` [TCMDC-133585], the “% Inhibition” value is given as -8.485%.
Consider `O=C(/C=C/c1ccc(Cl)c(Cl)c1)NC1CCC(CN2CCC(c3nc4ccccc4n3CCCO)CC2)CC1` (stereo not drawn) [TCMDC-140313], for which the “% Inhibition” value is listed as 5.954%.
As to `COc1ccc(NS(=O)(=O)c2ccc(Oc3nc(C)nc4sc5c(c34)CCCC5)cc2)cc1` [TCMDC-124337], the “% Inhibition” value was 4.693%.
For `Oc1ccc(CCNc2nc(NCCCOc3ccccc3-c3ccc(F)cc3)nc(N3CCNCC3)n2)cc1` [TCMDC-134135], the “% Inhibition” value is reported as 12.8%.
Under `Cc1cccc(C(=O)Nc2ccnc(N3CCC(N(C)Cc4ccccc4)CC3)c2)c1` [TCMDC-135001] stands -20.99%.
For the compound `CCCCCCN1CCCN(Cc2ccc(C(=O)Nc3ccc(C(C)C)cc3)cc2)CC1` [TCMDC-136423], the “% Inhibition” value was determined as 90.22%.
Take `Cc1cc(N)c2cc(NC(=O)c3cc4ccccc4s3)ccc2n1` [TCMDC-139336]: the “% Inhibition” value was determined as 120.6%.
On to `Cc1cc(N[C@@H](CC(C)C)C(=O)NCCc2ccccc2)nc(NCC2CCCCC2)n1` [TCMDC-134920], for which the “% Inhibition” value is reported as -75.82%.
For `O=C(Nc1cc(Cl)ccc1Cl)N[C@H]1CCN(CCCCCNC(=O)C2CC2c2ccc(Cl)c(Cl)c2)C1` (stereo partly drawn) [TCMDC-136265], the “% Inhibition” value is given as 55.1%.
For `Cc1c(Oc2ccc(-n3ccnc3)cc2)ncnc1N1CCC2(CC1)CNCc1ccccc12` [TCMDC-137157], the “% Inhibition” value is 6.86%.
Regarding `CCCCN(CCCC)CCNC(=O)c1ccc(-c2nc3ccc(Cl)cc3[nH]2)c(OCC)c1` [TCMDC-140909], the “% Inhibition” value is -44.96%.
Under `CN1CCN(Cc2cccc(-c3ccc4c(Nc5ccc(Oc6cccnc6)cc5)ccnc4c3)c2)CC1` [TCMDC-138489] stands 97.22%.
With `O=C(NC1CC1)c1cnc(N2CCC(COc3cccc(F)c3)CC2)c(Cl)c1` [TCMDC-134030], the “% Inhibition” value is reported as 7.356%.
On to `CN(Cc1cccc(F)c1)C1CCN(c2cc(NC(=O)c3ccc(F)cc3)ccn2)CC1` [TCMDC-135018], for which the “% Inhibition” value is 1.836%.
Regarding `CCN(CC)Cc1cc(Nc2ccnc3cc(Cl)ccc23)ccc1O` [TCMDC-123932], the “% Inhibition” value is reported as -15.23%.
On to `CC(C)CCNC(=N)Nc1ccc(OCCCOc2ccc(NC(=N)NCCC(C)C)cc2)cc1` [TCMDC-137615], for which the “% Inhibition” value is 100.2%.
With `COc1cc2nc(NCCCOC(C)C)n3nc(-c4ccccc4)nc3c2cc1OC` [TCMDC-124450] the figure was 5.714%.
Under `Cc1[nH]c(C)c(-c2ccc(S(=O)(=O)c3ccc(Cl)cc3)cc2)c(=O)c1Cl` [TCMDC-137412] stands 67.97%; under `CC(NC(=O)c1ccc(O)c(-c2ccc(Cl)c(Cl)c2)c1)C(=O)NC1CCCCC1` (centres unmarked) [TCMDC-140823], 42.42%.
For `CC(=O)c1ccc(S(=O)(=O)N2CCC(C(=O)Nc3ccccc3N3CCCC3)CC2)cc1` [TCMDC-125467], the “% Inhibition” value is reported as -11.47%.
Regarding `CC(=O)Nc1nc(C)c(-c2csc(Nc3ccc(Cl)cc3)n2)s1` [TCMDC-123995], the “% Inhibition” value was -35.56%.
Turning to `Cc1cccc(C)c1OC(=O)C(C)C(O)C1(Sc2ccccc2)CCN(C)CC1` (centres unmarked) [TCMDC-132104], the “% Inhibition” value is reported as 17.64%.
For `NC(N)=Nc1cccc(NC(=O)Nc2cccc(N=C(N)N)c2)c1` [TCMDC-137209], the “% Inhibition” value is -4.06%.

The record behind these values is PMC4552634, “A New Set of Chemical Starting Points with Plasmodium falciparum Transmission-Blocking Potential for Antimalarial Drug Discovery” (PLoS ONE, 2015).
